From PubChem BioAssay AID624169 (The Scripps Research Institute Molecular Screening Center, 2012) come the findings set out here.

Molecules are shown by their SMILES. Out of some 360,000 compounds screened, about 2,400 (0.67%) were called active.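 Rule for the calls: active = activation above a run cutoff, the mean activation of all tested compounds plus 3 SD (cut at about 14% in these data); inactive = the rest.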 What follows is part of a selection rich in actives, with near analogues and random picks from the rest.

The target of the assay is 5-hydroxytryptamine receptor 2A (Mus musculus) (UniProt P35363). Kind of assay: activation of mouse 5-HT2A receptor – cell-based, luminescence, primary screen (AID 624169).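 Note: 0% = plate median of compound wells and 100% = 30 µM serotonin.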 The settings on record: CHO-K1 mHTR2A beta-arrestin complementation, at 7.6 µM, active compounds read high, percent of 30 µM serotonin response.
Sequence of 5-hydroxytryptamine receptor 2A (Mus musculus) (P35363 whole entry, looked up): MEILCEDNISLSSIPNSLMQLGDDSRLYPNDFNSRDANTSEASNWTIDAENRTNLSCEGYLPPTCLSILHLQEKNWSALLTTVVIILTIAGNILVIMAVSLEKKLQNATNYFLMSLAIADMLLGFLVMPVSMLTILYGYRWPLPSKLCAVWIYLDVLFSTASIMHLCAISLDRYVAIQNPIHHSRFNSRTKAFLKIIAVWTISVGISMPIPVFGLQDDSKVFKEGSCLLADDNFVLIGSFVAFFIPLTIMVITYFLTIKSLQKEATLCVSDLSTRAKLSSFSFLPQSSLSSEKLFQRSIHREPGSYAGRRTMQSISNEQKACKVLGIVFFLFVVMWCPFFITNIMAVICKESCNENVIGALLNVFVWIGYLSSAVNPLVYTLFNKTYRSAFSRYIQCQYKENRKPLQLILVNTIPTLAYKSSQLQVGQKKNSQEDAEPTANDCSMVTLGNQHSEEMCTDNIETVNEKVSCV
In the case of `CCC(C)c1ccc(O)c(/C=N/O)c1` (stereo unspecified), the activation is -3.25% (inactive).

On to `O=C(COC(=O)CNC(=O)C1CCCCC1)NCc1ccccc1`, for which the activation is 4.87% (inactive).

As to `O=C(NCCCN1CCN(c2ccccc2F)CC1)C1CCC(=O)N1C1CCCCC1` (stereo unspecified), the activation was 16.5% (active).

For `Cc1ccc(C(=O)NCC(=O)OCc2nnc(-c3ccccc3)o2)cc1`, the activation was 14.8% (active).

With `COc1ccc(C(C)=O)cc1COC(=O)Cn1cnc2ccccc2c1=O`, the activation is 16.5% (active).

In the case of `CC(=O)c1ccc(OCC(=O)N(C)C2CCS(=O)(=O)C2)cc1` (stereo unspecified), the activation was 18.4% (active).

For `CCS(=O)(=O)Nc1ccc(C2=NN(S(=O)(=O)c3ccc(F)cc3)C(c3ccco3)C2)cc1` (stereo unspecified), the activation was -6.66% (inactive).

As to `CC(=O)Nc1ccc(C(=O)N(C2=NC(C)CS2)c2ccc(Cl)cc2)cc1` (stereo unspecified), the activation is -3.34% (inactive).

In the case of `Cc1cc(C(=O)NNS(=O)(=O)c2ccccc2C(F)(F)F)nn1C(C)(C)C`, the activation was -0.74% (inactive).

`CCn1c(SCC(=O)NCC2CCCO2)nc2ccccc21` (stereo unspecified): the activation is 2.38% (inactive).

Take `COC(=O)c1ccc(CSc2nncn2N)cc1`: the activation was -0.96% (inactive).

For the compound `O=C(CSc1nnc(Nc2ccccc2F)s1)NC1CCCC1`, the activation was -5.06% (inactive).

Consider `Cc1ccc(C(=O)N/C(=C/c2cccs2)C(=O)N2CCCCC2)cc1`, for which the activation is 19.9% (active).

On to `COC(=O)c1ccccc1NC(=O)C1CCN(S(=O)(=O)c2cc(OC)ccc2OC)CC1`, for which the activation is -1.33% (inactive).

Regarding `Cc1noc(C)c1COc1ccccc1C(=O)N(C)CC(=O)Nc1cccc(F)c1`, the activation was -2.16% (inactive).

With `O=C(NC(c1ccc(Cl)cc1)c1cnccn1)C1CCN(Cc2ccc(Cl)cc2)CC1` (stereo unspecified), the activation is -6.28% (inactive).

For `CNCC(O)c1ccc(O)c(O)c1` (stereo unspecified), the activation was 26.5% (active).

As for `CCOCCCNC(=O)Cc1cc(=O)[nH]c(=O)[nH]1`, the activation was 20.9% (active).

Take `COC(=O)C[C@H]1C[C@@H]2c3cc(NC(=O)Nc4ccccc4)ccc3O[C@@H]2[C@@H](CO)O1`: the activation is 2.06% (inactive).

Consider `CCn1cc(-c2cc(C(=O)O)on2)c(C)n1`, for which the activation is 0.66% (inactive).

In the case of `COC(=O)CC(=O)N1CCN(c2ccc(Cl)c(Cl)c2)CC1`, the activation was 34.5% (active).

Take `Cc1ccc(C(NC(=O)C2CCN(CCOc3ccc(Cl)cc3Cl)CC2)c2ccccn2)cc1` (stereo unspecified): the activation is -3.52% (inactive).

With `CCOC(=O)c1ccc(NC(=O)Cn2cnc3cc(C)c(C)cc32)cc1`, the activation was 17.4% (active).

On to `CCOC(=O)c1ccc(NC(=O)CS(=O)(=O)c2cn(CC)c3ccccc23)cc1`, for which the activation is -0.07% (inactive).

Turning to `O=C(CCCCCn1c(=S)[nH]c2ccsc2c1=O)NC1CCCCC1`, the activation is 2.92% (inactive).

Turning to `Cc1cccnc1C(NC(=O)C1CCN(Cc2ccc(Cl)c(Cl)c2)CC1)c1ccc(Cl)cc1` (stereo unspecified), the activation is 16.4% (active).

Take `Cc1cc(C(=O)OC(C)C(=O)NC2CCCCC2C)c(C)o1` (stereo unspecified): the activation is 5.88% (inactive).

As for `CC(C(=O)N1CCc2ccccc21)N(C)CC(=O)Nc1ccc(F)cc1` (stereo unspecified), the activation was -3.41% (inactive).

On to `CC(=O)C1=C(O)C(=O)N(c2ccc(S(N)(=O)=O)cc2)C1c1ccccc1F` (stereo unspecified), for which the activation is 3.54% (inactive).

With `O=C(Nc1ccc2c(c1)[C@@H]1C[C@@H](CC(=O)N3CCCCC3)O[C@@H](CO)[C@@H]1O2)NC1CCCCC1`, the activation is 15.4% (active).

As to `CCc1ccc(OCC(=O)N(Cc2ccccc2)C2CCS(=O)(=O)C2)cc1` (stereo unspecified), the activation was -6.02% (inactive).

Consider `COc1ccc(/C=N/Nc2ccccc2C(=O)O)cc1`, for which the activation is 15.9% (active).

With `O=C(NCCS(=O)(=O)N1CCN(c2ccc(F)cc2)CC1)c1ccc2c(c1)OCO2`, the activation is 5.83% (inactive).

For the compound `C/C(CC(=O)NCc1ccc(Cl)cc1)=N\NC(=O)COc1ccc(C)cc1Br`, the activation was -5.06% (inactive).

As to `Cc1cc([N+](=O)[O-])ccc1NC1CCCC1`, the activation was 15.6% (active).

As to `O=S(=O)(Cc1cc(Cl)nc(-c2cccnc2)n1)c1ccccc1`, the activation was -2.49% (inactive).

Take `CCCNC(=O)C1(C)CCN1C(=O)C1(c2ccccc2)CC1` (stereo unspecified): the activation is -0.58% (inactive).

`CN(C(=O)c1ccc(NC(=O)Cc2cccc(NC(=O)C3CCN(C(=O)c4ccccc4)CC3)c2)cc1)C1CC1`: the activation was -6.22% (inactive).

`C/C(=N\NC(=O)CSc1nc2ccccc2c(=O)n1-c1ccccc1C)c1cccs1`: the activation is -1% (inactive).

Consider `O=C(NCc1ccccc1CN1CCCC1)C1CCN(S(=O)(=O)c2ccc(Cl)cc2)CC1`, for which the activation is -12.7% (inactive).

`CCOCCCNC(=O)C(=O)NCCCOCC`: the activation was 0.95% (inactive).

Consider `Cc1cccc(NC(=O)c2cc(S(=O)(=O)N3CCC4(CC3)OCCO4)ccc2F)c1`, for which the activation was -2.45% (inactive).

For `FC(F)(F)COc1nc(N2CCCCC2)nc(N2CCNCC2)n1`, the activation is 25.4% (active).

Take `COC(=O)[C@]12CCCCC=C1N(Cc1ccc3c(c1)OCO3)C(=O)[C@H](CC(=O)N1CCOCC1)C2`: the activation is 2.87% (inactive).

As to `Cc1ccc(NC(=O)CSc2nnc(COc3ccccc3C)o2)cc1`, the activation was 40.1% (active).

Consider `Cc1cccc(CN2CCN(C3CN(Cc4cn(Cc5ccccc5F)nn4)S(=O)(=O)C3)CC2)c1` (stereo unspecified), for which the activation was 7.98% (inactive).

Take `Cc1ccc(C2(c3ccc(C)cc3)NC(=O)N(Cc3c(C)noc3C)C2=O)cc1`: the activation is -0.69% (inactive).

In the case of `CCOc1ccc(CN(Cc2ccco2)C(c2cccs2)c2nnnn2C(C)(C)C)cc1` (stereo unspecified), the activation is 6.56% (inactive).

Take `O=C(C[C@H]1C[C@@H]2c3cc(NC(=O)C4CCC4)ccc3O[C@@H]2[C@H](CO)O1)NC1CCCCC1`: the activation is -0.85% (inactive).

Consider `COC(=O)[C@]12CCCCC=C1N(Cc1ccc3c(c1)OCO3)C(=O)[C@H](CC(=O)NCc1cccs1)C2`, for which the activation was 7.05% (inactive).

Take `CN[C@H]1C[C@H]2c3cc(Oc4ccccc4C)ccc3CCN2C(=O)[C@H]1[C@H](C)O`: the activation is 0.5% (inactive).

For the compound `COc1ccc(NC(=O)C(NC(C)=O)C(=O)NCc2ccccc2Cl)cc1` (stereo unspecified), the activation was -1.72% (inactive).

In the case of `Cc1c(C(=O)NCC2CC2)sc(=O)n1Cc1cccc(F)c1`, the activation was 15% (active).

Turning to `C=C(C)C(=O)Nc1cccc(C2=NOC3(C2)C[C@H](C(N)=O)N(C(=O)C(c2ccccc2)c2ccccc2)C3)c1` (stereo partly specified), the activation is 5.68% (inactive).

With `CCOc1ccc(/C=C/C(=O)OCC(=O)c2ccccc2OC)cc1OC`, the activation was -3.76% (inactive).

For the compound `Cc1cccc(-n2c(Cc3cc(=O)[nH]c(=O)[nH]3)nnc2SCC(=O)Nc2cccc(C(F)(F)F)c2)c1`, the activation is 3.15% (inactive).

Regarding `CCOc1ccccc1NS(=O)(=O)c1cc2c3c(c1)C(C)C(=O)N3CCC2` (stereo unspecified), the activation is 5.3% (inactive).

As for `Cc1ccc(CC2(C)C(=O)Nc3ccc(OC(F)(F)F)cc32)cc1` (stereo unspecified), the activation is -3.94% (inactive).

As to `CCOC(=O)c1cc(-c2ccccc2C)n(Cc2cc(C)no2)n1`, the activation is 22.5% (active).

Consider `COc1ccccc1C(=O)NC(CCSC)C(=O)N1CCN(C(C)=O)CC1` (stereo unspecified), for which the activation was -3.47% (inactive).

As for `CC(C)NS(=O)(=O)c1ccc(CCC(=O)N2CCOCC2)cc1`, the activation was -3.51% (inactive).

Take `CCC(C)N1CC(=O)N2Cc3[nH]c4ccccc4c3C[C@H]2C1=O` (stereo partly specified): the activation was -3.21% (inactive).

For the compound `Nc1[nH][nH]c(=O)c1N=Nc1ccc2c(c1)OCO2`, the activation was -2.91% (inactive).

As for `CN(N)c1nc(N2CCCC2)nc(N2CCCC2)n1`, the activation is 3.15% (inactive).

As to `COc1ccc(N2CCN(S(=O)(=O)c3cc4c5c(c3)C(C)C(=O)N5CCC4)CC2)cc1` (stereo unspecified), the activation is 4.42% (inactive).

As for `O=C(Oc1ccc2c(c1)CCC2)N1CCOCC1`, the activation was -4.84% (inactive).

For `Cc1onc(-c2ccccc2)c1-c1nnc(COC(=O)c2ccc(N(C)C)cc2)o1`, the activation was -6.2% (inactive).

For `CC(C)COP(=O)(c1ccc(N(C)C)cc1)C(Nc1ccccc1)c1cccnc1` (stereo unspecified), the activation was -1.14% (inactive).

In the case of `CNc1ccc(SC#N)cc1`, the activation was 8.45% (inactive).

On to `CCCCn1c(SCC(=O)N2CCCC2=O)nc2cc(S(N)(=O)=O)ccc21`, for which the activation was 0% (inactive).

Consider `CC(C)c1nc(CNC(=O)CC2C(=O)NCCN2Cc2ccoc2)cs1` (stereo unspecified), for which the activation is 2.97% (inactive).

In the case of `COc1ccc(CCNC(=O)C2CCCN2C(=O)Nc2ccccc2)cc1OC` (stereo unspecified), the activation is -3.12% (inactive).

For the compound `O=C(O)C1CC=CCC1C(=O)NCCc1ccccc1` (stereo unspecified), the activation is 7.31% (inactive).

With `COc1ccc2c(c1)C(C)=CC(C)(C)N2C(=O)CNCc1ccc2c(c1)OCO2`, the activation is -18.1% (inactive).

Take `Cn1cc(S(=O)(=O)N2CCC(Cc3ccccc3)CC2)c(=O)n(C)c1=O`: the activation is -1.79% (inactive).

With `COc1ccc(CNC(=O)c2ccc(NS(=O)(=O)c3ccc4[nH]c(=O)[nH]c4c3)cc2)cc1OC`, the activation is 16.1% (active).

`Cc1ccc(OC(=O)c2ccccc2C(=O)OCC(F)(F)C(F)F)cc1`: the activation is -7.85% (inactive).

In the case of `Cc1ccc(C)c(NC(=O)C(c2ccccc2)N2CCN(CC(=O)NC3CC3)CC2)c1` (stereo unspecified), the activation was 1.96% (inactive).

As to `Cc1ccc(/C=N/NC(=S)NC2CCCCC2)o1`, the activation was 4.42% (inactive).

Turning to `COC(=O)[C@@]1(Cc2ccc(F)cc2)[C@H]2c3cc(C(=O)N4CCCC4)n(C[C@H](O)CO)c3C[C@H]2CN1C(=O)c1ccccc1`, the activation was 3.75% (inactive).

As for `CC(C)c1csc(CN2CCC(CO)(Cc3ccccc3)CC2)n1`, the activation is -5.03% (inactive).

Consider `COc1ccc(-c2ccc(CN3C(C(C)C)C(=O)N(Cc4cn(CC5CCCCC5)nn4)CCS3(=O)=O)cc2)cn1` (stereo unspecified), for which the activation was -1.52% (inactive).

Take `CC(=O)Nc1cc(-c2ccccc2F)cn2c(-c3cccc(C(F)(F)F)c3)cnc12`: the activation was 1.96% (inactive).

On to `Cn1c(=NC(=O)c2cnccn2)sc2ccccc21`, for which the activation is -2.18% (inactive).

On to `CCCOc1ccc(Cl)cc1Nc1nc(NCCO)nc(N2CCCC2)n1`, for which the activation is 0.98% (inactive).

Take `O=C(c1cccs1)n1nc(NCc2ccccc2)nc1NCc1ccccc1`: the activation was -1.74% (inactive).

`Cc1ccc(CN2CCN(c3ncccn3)CC2)c(C)c1`: the activation is 25.6% (active).

As for `Cc1cc(C)cc(C(=O)N(CCc2ccccc2)C2=CC3CCC(C2)N3C)c1` (stereo unspecified), the activation was -10.4% (inactive).

As to `O=C(CN1C(=O)NC2(CCCCCC2)C1=O)Nc1ccc([N+](=O)[O-])cc1`, the activation was -2.54% (inactive).

On to `NCCCC[C@@H]1NC(=O)[C@H](CCC(=O)O)NC(=O)c2cc([N+](=O)[O-])cc(I)c2NCC[C@@H](C(N)=O)NC1=O`, for which the activation was -1.82% (inactive).

As to `O=C(O)c1ccccc1Cc1ccc(F)c2ccccc12`, the activation is -0.35% (inactive).
